High-throughput results (PubChem)
Giardia FBPA inh: qHTS Assay for Inhibitors of Fructose-1,6-bisphosphate Aldolase from Giardia Lamblia. A8B2U2. purified Giardia FBPA. Potency, µM (series often up to 59.6 µM), for inactives: at the highest dose activity, negative = inhibition, actives largely listed as inhibitors. 290,000 tested, 0.71% active. AID 2451, 2010; further: potency means the concentration at half of the fitted maximal effect; on the % scale 0 is the no-effect control and ±100 the full control effect; nearly all actives have a fitted effect of over 55% in size
Target sequence (A8B2U2 whole entry, looked up): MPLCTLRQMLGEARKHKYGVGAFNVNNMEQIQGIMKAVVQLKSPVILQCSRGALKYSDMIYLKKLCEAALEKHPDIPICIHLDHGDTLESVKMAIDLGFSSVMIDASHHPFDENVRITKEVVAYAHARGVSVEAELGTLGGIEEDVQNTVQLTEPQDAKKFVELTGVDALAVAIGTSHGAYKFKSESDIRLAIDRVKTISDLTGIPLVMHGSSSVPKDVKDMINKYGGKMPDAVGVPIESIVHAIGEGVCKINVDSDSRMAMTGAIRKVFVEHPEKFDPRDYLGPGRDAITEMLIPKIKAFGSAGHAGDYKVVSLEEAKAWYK
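40 nM FBPA preincubated 10 min at RT with compound (up to 57.5 uM final), then substrate plus GAPDH/TPI/NAD/arsenate coupling and diaphorase/resazurin added. Fluorescence read after 20 min at RT, 525/598 nm.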
Sm TGR block: qHTS Assay for the Inhibitors of Schistosoma Mansoni Peroxiredoxins; Schistosoma mansoni thioredoxin glutathione reductase (TGR), Q962Y6; purified TGR, DTNB reduction, TNB absorbance 405 nm; Potency, µM (titrated, usually from 114 µM), inactives show top-dose activity change, negative = inhibition, actives largely listed as inhibitors; 360,000 tested, 3% active; AID 485364, 2010; further: potency means the concentration at half of the fitted maximal effect; on the % scale 0 is the no-effect control and ±100 the full control effect; nearly all actives have a fitted effect of over 60% in size
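Kinetic colorimetric format: TGR-catalysed, NADPH-driven DTNB reduction monitored via TNB absorbance. Enzyme dispensed at 20 nM; compound exposure 15 min at room temperature before reaction start.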
Shiga toxin inh: A qHTS for Small Molecule Inhibitors of Shiga Toxin | Vero cells, Shiga toxin protein synthesis inhibition reporter | inhibition, % at 38.7 µM | 290,000 tested, 9.2% active | AID 2315, 2010; in the data active means inhibition mostly above about 28%, no sharp cut-off; inactive means mostly below about 43%; further: 0% is about no effect
Cycloheximide cs: Cycloheximide Counterscreen for Small Molecule Inhibitors of Shiga Toxin. AID 2314, 2010. 300,000 tested, 12% active. cell reporter, cycloheximide protein synthesis inhibition counterscreen. max response, %; in the data active means max response mostly above about 13%, no sharp cut-off; inactive means mostly below about 14%; further: read at 38.3 µM for the half of the compounds with a filed dose; 0% is about no effect
LmPK inh: qHTS Assay for Inhibitors of Leishmania Mexicana Pyruvate Kinase (LmPK); purified LmPK, Kinase-Glo ATP luminescence, 1 h; Potency, µM (titrated, usually from 57.5 µM), for inactives: at the top dose activity change, negative = inhibition, most hits filed as inhibitors; 290,000 tested, 0.37% active; AID 1721, 2009; further: potency means the concentration at half of the fitted maximal effect; on the % scale 0 is the no-effect control and ±100 the full control effect
Target sequence (Q27686 whole entry, looked up): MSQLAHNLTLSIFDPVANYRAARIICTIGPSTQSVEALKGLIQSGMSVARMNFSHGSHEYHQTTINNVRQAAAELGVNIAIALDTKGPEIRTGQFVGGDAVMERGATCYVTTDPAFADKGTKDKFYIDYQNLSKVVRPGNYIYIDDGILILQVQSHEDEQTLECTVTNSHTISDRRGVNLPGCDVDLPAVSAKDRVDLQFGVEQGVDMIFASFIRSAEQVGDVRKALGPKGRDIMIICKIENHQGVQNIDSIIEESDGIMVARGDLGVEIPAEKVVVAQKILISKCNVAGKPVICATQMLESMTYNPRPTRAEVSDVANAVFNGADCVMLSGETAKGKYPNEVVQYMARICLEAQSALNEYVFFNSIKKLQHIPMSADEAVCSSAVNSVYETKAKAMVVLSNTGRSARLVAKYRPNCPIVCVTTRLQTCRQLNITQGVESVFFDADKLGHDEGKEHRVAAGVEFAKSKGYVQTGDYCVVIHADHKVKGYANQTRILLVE
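Pyruvate kinase activity monitored as ATP production (luciferase luminescence). Conditions: 0.1 nM enzyme, 0.5 mM PEP, 0.1 mM ADP, 1 h, RT; normalized against uninhibited and no-enzyme wells.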
Tb PYK inh: qHTS of Trypanosoma Brucei Inhibitors; pyruvate kinase (Trypanosoma brucei), Q57TT1; TbPYK enzyme, Kinase-Glo Plus ATP luminescence, 45 min; Potency, µM (series often up to 76.8 µM), without a hit: at the highest dose activity, negative = inhibition, most hits filed as inhibitors; 410,000 tested, 0.12% active; AID 624173, 2012; further: potency means the concentration at half of the fitted maximal effect; on the % scale 0 is the no-effect control and ±100 the full control effect; nearly all actives have a fitted effect of over 50% in size
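TbPYK + substrate in 50 mM TEA pH 7.2, 100 mM KCl, 10 mM MgCl2, 0.05% BSA, 0.01% Tween-20; cpd pinned; ADP 130 uM final; 45 min RT; Kinase-Glo Plus 10 min; luminescence endpoint.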
An asterisk follows results filed as active; ? = inconclusive; . = no result given; [ ] = another dose, or the depositor's remark. Many of the other results were omitted from the sample, so hits are more common in it than they were. Unless noted, the call rests on the fitted dose curve; in most records, active means well fitted curve in the direction sought with a large enough effect; inconclusive means small, poorly fitted or top-dose-only effect, or another doubt; inactive means no such curve, though single readings can be large; an effect the other way counts as inactive or inconclusive.

SMILES | Giardia FBPA inh | Sm TGR block | Shiga toxin inh | Cycloheximide cs | LmPK inh | Tb PYK inh
Cc1ccc(OCC(=O)c2cc(C)n(Cc3cccs3)c2C)c([N+](=O)[O-])n1 | 0.6% | . | 31.5 | 36.2* | 0.9% | 2.2%
COc1ccccc1/C=N/Nc1cc(C)nc(N2CCOCC2)n1 | 2.1% | 8.3% | 22.3 | 24.0* | 1.6% | -0.8%
NC(=NC1C2CC3CC(C2)CC1C3)Nc1ccc(I)cc1 (stereo not given) | 1.4% | . | . | . | . | .
OCCC1CN(C/C=C/c2ccco2)CCN1Cc1ccccc1 (stereo not given) | -10.1% | 20µM* | -25.3 | 0.6 | -1.2% | -8.4%
Cc1cc(C(=O)Nc2ccc3ccccc3c2)c(C)o1 | -0.2% | -30.8% | 95.9* | 32.0* | -9.0% | -4.3%
C=CCN1C(=O)/C(=C/c2ccc3c(c2)CCCN3CCC)C(=O)NC1=S | ? | 8.91µM* | 2.1 | 11.4* | -26.3% | ?
COc1ccc(CNc2ccnc(-c3ccccc3CN(C)C)n2)c(OC)c1 | 6.2% | . | . | . | . | .
CCCC(=O)Nc1ccc(Cl)c(NC(=O)c2cccnc2)c1 | -2.8% | 4.0% | 8.6 | 5.9 | -0.6% | 5.6%
N/C(=N\OC(=O)COc1ccc(Cl)cc1Cl)c1ccccn1 | 0.8% | 13.9% | 47.7* | 35.2* | -19.3% | 0.3%
CC(C)(C)c1cc(-c2n[nH]c(=S)n2-c2ccccc2F)n[nH]1 | -17.4% | 1.7% | 73.9* | 40.3* | 14.1µM* | ?
CCOC(=O)C1(Cc2ccccc2C)CCCN(C(=O)c2ccoc2)C1 (stereo not given) | . | -19.9% | 71.2* | 44.4* | -4.4% | 2.1%
CCCC(=O)OCCNc1cc(SCc2ccco2)c2nonc2c1[N+](=O)[O-] | -26.5% | 14.1µM* | 0.6 | -0.8 | -1.8% | ?
CC1CCN(c2ncnc3c2cnn3-c2ccccc2)CC1 | 0.3% | -31.1% | 75.3* | 42.4* | 4.9% | 1.3%
COc1ccc(-c2cn(-c3ccc(C)cc3C)c(=O)[nH]2)cc1OC | -3.3% | 11.2µM* | 16.4 | 5.2 | 1.7% | -8.0%
Cc1ccccc1SC1CCN(Cc2nc(C3CC3)no2)CC1 | -0.6% | 1.6% | 25.2 | 19.3* | 5.1% | -9.6%
CCOC(=O)C1(Cc2cccc(Cl)c2)CCCN(C(=O)c2cc(C)n(C)n2)C1 (stereo not given) | . | -8.8% | -18.3 | -1.2 | -3.4% | -3.6%
COc1ccc(C(=O)NCCc2cc3ccc(C)c(C)c3[nH]c2=O)cc1OC | 8.9% | 9.1% | -2.1 | -8.4 | 9.0%[11.5 µM] | 5.1%
COc1ccc(-c2nc3cnc(N4CCN(C)CC4)nc3n(Cc3cccc(OC)c3)c2=O)cc1 | -7.2% | . | . | . | . | .
O=C1COc2ccc(C(=O)COC(=O)c3ncc(Cl)c(Cl)c3Cl)cc2N1 | . | 50.1µM* | . | . | . | 3.6%
O=C(c1cc2cc(Cl)ccc2[nH]1)N1CCN(Cc2ccc3c(c2)OCO3)CC1 | ? | -33.0% | 8.1 | 13.3* | -2.3% | 0.9%
NNC(=O)c1cc2c(s1)CCCCCC2 | -8.9% | -3.0% | -3.5 | -2.2 | 3.6% | 4.5%
COc1ccc(CNC(=O)Cn2nc(N3CCN(c4ccccc4)CC3)ccc2=O)c(OC)c1 | . | 2.8% | . | . | . | 5.9%
O=C(c1cc(N2C(=O)C3C4CCC(C4)C3C2=O)ccc1Cl)N1CCN(c2ccccc2F)CC1 (stereo not given) | 5.9% | -0.2% | -1.7 | -7.0 | 2.2% | 0.9%
Cc1cc(-n2c(C)cc(C(=O)CN3C(=O)NC4(CCCC4)C3=O)c2C)no1 | 12.6% | -5.6% | 22.9 | 26.8* | 0.1% | 0.0%
CCOC(=O)c1c(NC(C)=O)sc2c(O)cccc12 | -4.5% | 3.0%[11.4 µM] | -9.9 | -1.2 | 17.1% | .
SMILES | Giardia FBPA inh | Sm TGR block | Shiga toxin inh | Cycloheximide cs | LmPK inh | Tb PYK inh
Cc1cc(/C=C(\C#N)C(=O)OCC(=O)Nc2ccc(OC(F)F)cc2)c(C)n1CC(C)C | -4.0% | 5.6% | 32.3 | 26.2* | -0.5% | -3.4%
COc1ccc(C(=O)C2CCCN(C(=O)c3ccc(CSC)o3)C2)cc1F (stereo not given) | . | 28.2µM* | 17.4 | -2.8 | 3.5% | -5.8%
CC(C)c1ccc(OCC(=O)N2CCCCCC2)c(Br)c1 | 10.3% | . | 79.8* | 24.6* | 0.5% | -14.3%
C[C@H]1Cc2c(COc3ccccc3)nc3c(c2CO1)CN(S(=O)(=O)c1ccc(Cl)c2nonc12)CC3 | -1.5%[12.9 µM] | . | . | . | -4.2%[11.5 µM] | .
O=C1CN(C(=O)c2ccc(Cl)cc2Cl)C(c2ccc(F)cc2)c2cc(F)ccc2N1 (stereo not given) | . | 2.5% | . | . | . | -13.0%
CC(=O)Nc1cccc2c1C(=O)N(c1ccc(C)cc1)C2=O | 0.5% | 0.1% | 35.2* | 15.0* | 1.5% | -0.6%
COc1ccc2cc(S(=O)(=O)NCc3cccnc3)ccc2c1 | -3.6% | -3.4% | 36.1 | 6.9 | -2.5% | -16.0%
O=c1c2c3c(sc2ncn1/N=C/c1ccncc1)CCCC3 | 2.6% | 0.3% | -8.8 | 7.9 | 0.8% | -0.3%
COC(=O)N1C2=C(c3ccccc3[C@@H]1CC(=O)Nc1ccc3cc4ccccc4cc3c1)[C@@H]1C(=O)N(c3ccccc3)C(=O)[C@@H]1[C@H](C)C2 | -3.5%[12.9 µM] | . | . | . | -2.9%[11.5 µM] | .
CCCCNC(=S)N/N=C1\C(=O)c2cccc3cccc1c23 | 7.7% | 6.0% | -7.1 | 0.7 | 7.4% | -9.8%
Cc1cccc(-c2cc(C(=O)N3CCCc4ccccc43)c3ccccc3n2)c1 | 5.0% | -1.3% | 7.3 | 22.3* | 3.9% | -9.8%
Cc1ccccc1COC(=O)CNC(=O)c1sc2ccccc2c1Cl | . | -0.1% | . | . | . | -10.8%
CCCN(CCC)C(=O)Cc1c(-c2ccc(Cl)cc2)nc2ccc(Cl)cn12 | . | . | . | . | . | 0.0%
O=c1c(-c2cccc(Cl)c2)nc2cncnc2n1Cc1ccccc1Cl | 2.0% | . | . | . | . | 1.1%
COc1ccc(C2=CC(=O)OC3(CCCCC3)O2)cc1 | 4.2% | -17.9% | 17.8 | 6.4 | -0.1% | -10.5%
Cc1nc(-c2ccccc2)sc1-c1ccn[nH]1 | -17.2% | 17.9% | 69.3* | 27.8* | -12.7% | -0.9%
CCOC(=O)CSc1nc2ccccc2c(=O)n1Cc1ccco1 | 3.2% | -5.4% | -4.2 | -3.7 | 1.1% | -4.6%
COc1ccc(Cl)cc1NS(=O)(=O)c1cccc(C(=O)NCC(c2ccco2)N(C)C)c1 (stereo not given) | . | 12.6µM* | -13.4 | 10.3 | -4.8% | -3.3%
COc1ccc(-n2ccn(Cc3ccc(C)cc3)c(=O)c2=O)cc1OC | . | -13.4% | . | . | . | 7.5%
COc1cccc(C(=O)NCc2ccc(-c3nc4ccccc4s3)cc2)c1 | 1.1% | 0.7% | 70.3* | 35.8* | 4.0% | 6.4%
COc1ccc(CCNC(=O)CCSCc2ccccc2Cl)cc1OC | . | 3.8% | . | . | . | 1.3%
CCc1ccc(C(=O)c2cn(Cc3ccccc3)c3cc(OC)c(OC)cc3c2=O)cc1 | . | -2.4% | . | . | . | -0.3%
C=CCNc1ncnc2c1ncn2[C@H]1CN(Cc2ccc(F)cc2)C[C@@H](CO)O1 | . | . | . | . | . | -12.4%
NC(=NCCc1c[nH]c2ccccc12)NC(=O)c1ccc(F)cc1 | -5.8% | 5.1% | 42.4 | 10.4 | 3.1% | -2.0%
COc1ccc(C(=O)N/N=C(\C)c2cccc(NC(=O)c3ccc(F)cc3)c2)c(OC)c1 | . | -10.9% | 15.5 | 25.9* | -5.8% | -4.7%
